Reference: PubChem BioAssay (NCATS)
Values without a mark were called inactive. Records with an inconclusive call do not appear. A call without a number means that no potency is given here. Activity calls are given as the source filed them. Calls follow the shape of the dose curve; as a rule, active = well fitted curve in the direction sought with a large enough effect; inconclusive = small, poorly fitted or top-dose-only effect, or another doubt; inactive = no such curve, though single readings can be large; an effect the other way counts as inactive or inconclusive.

Columns and labels:
[1] = Primary fluorescence-based thiol-reactive (MSTI) qHTS assay for identification of artifact compounds. (AID 1845221); also: nearly all actives have a fitted effect of over 65% in size; also: potency is read from the fitted curve at half-maximal effect;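 as to activity change, negative = thiol reactive: series mostly up to about 54 µM; thiol-reactive compounds lower the probe fluorescence signal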
How it was run: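 First, 4 uM MSTI in 2% DMSO/PBS pH 7.4 was dispensed; next, compounds were added; then plates sat 1 h at room temperature without light. Finally, emission at 598 nm was recorded.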

[2] = system: Nanoluciferase (engineered Oplophorus gracilirostris luciferase); experiment: Primary Nanoluciferase (NLuc) qHTS assay for identification of artifact compounds. (AID 1845222); also: series mostly up to about 54 µM
How it was run: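 Luminescence from secreted NLuc (filtered, 1:55-diluted S16 cell medium) read 5 min after Nano-Glo substrate; compounds preincubated 15 min, RT. Hill fits of inhibition normalized to DMSO and no-enzyme.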

[3] = Primary redox qHTS assay for identification of artifact compounds. (AID 1845223)
How it was run: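 Redox-cycling detection via DTT (250 uM final) oxidation coupled to Amplex Red (25 uM)/HRP (250 mU/mL) in HBSS. 15 min preincubation plus 30 min after DTT, room temperature. Ex/Em 525/598 nm; 4-parameter Hill fit against DMSO and 10 uM DA3003.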

Row | Compound | Potency [1] | Potency [2] | Potency [3] | activity change, negative = thiol reactive [1] | activity, negative = inhibition [2] | redox activity (% of DA3003) [3]
1 | COC(=O)C1=CO[C@@H](O[C@@H]2O[C@H](CO)[C@@H](O)[C@H](O)[C@H]2O)[C@@H]2[C@@H](CO)[C@@H](O)C(O)[C@H]12 (some centres not stated) | inactive | inactive | inactive | – | – | –
2 | Fc1ccc(-c2c3cccc(C(F)(F)F)c3nn2Cc2ccc(F)cc2Cl)cc1 | inactive | inactive | inactive | – | – | –
3 | CNc1nc(Cc2ccccc2)nc2c1CCNC[C@@H]2C | inactive | inactive | inactive | – | – | –
4 | C/C(=C\CC[C@H](CO)[C@@H]1CC[C@]2(C)C3=C(CC[C@@]12C)[C@@]1(C)CCC(=O)C(C)(C)C1CC3)C(=O)O (some centres not stated) | inactive | inactive | inactive | – | – | –
5 | COC(=O)C(CC1(O)c2ccccc2N2C(=O)C(C)(C)N(O)C21)n1cnc2ccccc2c1=O (configuration not stated) | inactive | inactive | inactive | – | – | –
6 | CC1C2=CC(=O)OC2(O)CC2C1CCC1C(C)(C)CCC(O)C21C (configuration not stated) | inactive | inactive | inactive | – | – | –
7 | CCNC(=O)OC1CCN(c2nncc3cc(OC)c(OC)cc23)CC1 | inactive | inactive | inactive | – | – | –
8 | C=CC(C)(O)CC/C=C(\C)COC1O[C@H](CO)[C@@H](O)[C@H](O)[C@H]1O (some centres not stated) | 2.93 µM (active) | inactive | inactive | – | – | –
9 | CC1=C(CO)CC(C(C)C2CCC3C4CC=C5CC(OC6OC(COC7OC(CO)C(O)C(O)C7O)C(O)C(O)C6O)CC(O)C5(C)C4CCC23C)OC1=O (configuration not stated) | inactive | inactive | inactive | – | – | –
10 | CC1=CCC[C@@H]2[C@@](C)(CCc3ccoc3)[C@H](C(=O)O)CC[C@@]12C | inactive | inactive | inactive | – | – | –
11 | C[C@@H]1O[C@@H](O[C@H]2[C@@H]3C=CO[C@@H](O[C@@H]4O[C@H](CO)[C@@H](O)[C@H](O)[C@H]4O)[C@@H]3[C@@]3(CO)O[C@@H]23)[C@H](O)[C@H](OC(=O)/C=C/c2ccc(O)c(O)c2)[C@H]1O | 0.562 µM (active) | inactive | inactive | – | – | –
12 | CCN=C1N[C@@H]2[C@@H](O)[C@H](O)[C@@H](CO)O[C@@H]2S1 | inactive | inactive | inactive | – | – | –
13 | C=C1CC[C@H]2[C@@](C)(CCC(O)[C@@]2(C)CO)[C@@H]1/C=C/C(=C\C(=O)O)C(=O)O (some centres not stated) | 5.21 µM (active) | inactive | inactive | – | – | –
14 | C=C(C(=O)O)[C@@H]1CC[C@@]2(C)CCC[C@@](C)(O)[C@@H]2C1 | inactive | inactive | inactive | – | – | –
15 | COc1cc(O)cc(C)c1C(=O)O[C@H]1[C@@H](O)[C@@H](n2ccc(=O)[nH]c2=O)O[C@@H]1CO | inactive | inactive | inactive | – | – | –
16 | CC(=O)O[C@@H]1C(=O)C(C)=C(CCC(C)CC(=O)O)[C@@]2(C)CCCC(C)(C)C12 (some centres not stated) | inactive | inactive | inactive | – | – | –
17 | CN1CCc2cc(Cl)c(O)cc2[C@@H](c2cccc3c2OCC3)C1 | inactive | inactive | inactive | – | – | –
18 | CC(O)C/C=C/C=C/C(=O)OC1C=C2COC(=O)C2(O)C2(C)CCCC(C)(C)C12 (configuration not stated) | inactive | inactive | inactive | – | – | –
19 | CC1OC(O[C@H]2CC[C@@]3(C)C(CC[C@]4(C)C3CC=C3C5CC(C)(C)CC[C@]5(C(=O)OC5OC(CO)C(OC6OCC(OC7OCC(O)C(O)C7O)C(O)C6O)C(O)C5O)CC[C@]34C)C2(C)C)C(O)C(O)C1OC1OC(CO)C(O)C(OC2OC(CO)C(O)C(O)C2O)C1O (some centres not stated) | – | – | – | 250% [at 11.5 µM] | 0.21% [at 11.6 µM] | 2.88% [at 11.5 µM]
